Screening results (PubChem)
A selection: hits, their analogues and other compounds. The true share with any hit is near 1.8%.
TLR9-MyD88 inh: blocks human TLR9 binding to MyD88; AID 504734; CHO BLA complementation TLR9-MyD88, CCF4 FRET ratio; hit rate 0.21% among 340,000; inhibition, % at 4.98 µM;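 active = inhibition above the mean over all tested compounds plus 3 SD, cut at about 21% in these data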
Mcl-1 Bim block: disrupts Bim peptide binding to human Mcl-1. Q07820. Bead-based flow cytometry, Bim peptide-Mcl-1 binding. inhibition, % at 10 µM. hit rate 0.1% among 190,000. AID 1009; in the data active = inhibition above about 40%
TLR4-MyD88 BLA: inhibitors of human TLR4-MyD88 binding; O00206+Q99836; HeLa CL3-4 TLR4/MyD88 BLA complementation, FRET ratio; inhibition, % at 8.4 µM; hit rate 0.18% among 200,000; AID 861; in the data active = inhibition above about 25%
Target sequence (O00206 whole entry, looked up): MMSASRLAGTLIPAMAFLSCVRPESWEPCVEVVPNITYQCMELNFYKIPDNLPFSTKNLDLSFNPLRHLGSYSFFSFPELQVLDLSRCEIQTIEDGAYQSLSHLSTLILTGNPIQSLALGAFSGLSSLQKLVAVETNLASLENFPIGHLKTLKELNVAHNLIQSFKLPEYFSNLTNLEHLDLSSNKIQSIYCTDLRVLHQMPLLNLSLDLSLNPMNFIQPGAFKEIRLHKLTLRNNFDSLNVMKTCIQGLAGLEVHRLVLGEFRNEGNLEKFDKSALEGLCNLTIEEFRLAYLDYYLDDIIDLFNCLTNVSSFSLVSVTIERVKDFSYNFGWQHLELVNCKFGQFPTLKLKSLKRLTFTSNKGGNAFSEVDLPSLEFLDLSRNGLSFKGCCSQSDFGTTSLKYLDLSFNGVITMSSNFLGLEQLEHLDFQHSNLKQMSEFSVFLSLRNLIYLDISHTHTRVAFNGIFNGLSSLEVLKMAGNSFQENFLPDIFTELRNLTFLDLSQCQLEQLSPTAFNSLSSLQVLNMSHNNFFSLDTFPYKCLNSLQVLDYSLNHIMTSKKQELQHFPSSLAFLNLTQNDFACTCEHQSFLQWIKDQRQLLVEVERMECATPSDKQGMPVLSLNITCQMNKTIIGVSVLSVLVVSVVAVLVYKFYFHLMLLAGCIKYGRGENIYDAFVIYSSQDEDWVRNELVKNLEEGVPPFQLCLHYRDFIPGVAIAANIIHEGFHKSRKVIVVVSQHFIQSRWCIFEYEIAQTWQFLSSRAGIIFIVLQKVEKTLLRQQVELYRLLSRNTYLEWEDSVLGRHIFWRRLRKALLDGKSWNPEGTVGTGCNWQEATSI
Target sequence (Q99836 whole entry, looked up): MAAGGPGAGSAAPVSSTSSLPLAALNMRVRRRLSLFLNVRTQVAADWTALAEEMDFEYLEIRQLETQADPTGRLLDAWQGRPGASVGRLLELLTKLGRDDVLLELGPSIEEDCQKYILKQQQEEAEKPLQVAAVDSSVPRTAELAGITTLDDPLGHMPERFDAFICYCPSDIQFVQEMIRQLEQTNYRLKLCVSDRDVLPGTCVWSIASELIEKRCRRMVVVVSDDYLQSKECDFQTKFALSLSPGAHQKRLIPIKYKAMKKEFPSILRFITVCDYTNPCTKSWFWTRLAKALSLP
Mcl1 Bid PPI: disrupts binding of human Mcl-1 to Bid peptide; TR-FRET Mcl-1/Bid-Dy647 peptide binding, 1536-well; AID 1021; Q07820; hit rate 0.97% among 220,000; inhibition, % at 21.7 µM;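 active = compounds that cut the binding signal by more than half at the single screening dose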;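 also: His-tagged Mcl-1 with europium anti-His antibody binding Bid BH3 peptide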
NOD2 RIPK2 PPI: NOD2-RIPK2 protein interaction inhibition; inhibition, % at 4.98 µM; CHO BLA complementation NOD2-RIPK2, CCF4 ratio; hit rate 0.38% among 360,000; O43353; in the data active = inhibition above about 21%
Mcl1 Noxa PPI: Mcl-1/Noxa interaction inhibition; TR-FRET Mcl-1/Noxa peptide binding, 2 h; inhibition, % at 21.7 µM; hit rate 1.5% among 220,000;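 active = compounds that cut the protein-peptide binding signal by more than 50% relative to plate controls in a single-dose test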;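 also: His-tagged Mcl-1 with rhodamine Noxa BH3 peptide and terbium anti-His antibody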
Of the large screens only hits and unclear results are named; the others gave an inactive call.

Cc1nc(-c2ccccn2)sc1C(=O)Nc1ccc(F)cc1F	none
O=C(NCc1cccnc1)c1cc(C2CCCCN2C(=O)OCc2ccccc2)on1 (stereo not drawn)	none (no result: TLR9-MyD88 inh, Mcl-1 Bim block, TLR4-MyD88 BLA, Mcl1 Bid PPI, Mcl1 Noxa PPI)
CC[C@@]1(O)C(=O)OCc2c1cc1n(c2=O)Cc2cc3c(N)cccc3nc2-1	none (no result: Mcl-1 Bim block, TLR4-MyD88 BLA)
CC(C)CC(N)c1csc(Nc2ccc(C(F)(F)F)cn2)n1 (stereo not drawn)	none (no result: TLR9-MyD88 inh, Mcl-1 Bim block, TLR4-MyD88 BLA, Mcl1 Bid PPI, Mcl1 Noxa PPI)
O=C(C1CCN(CCCc2ccccc2)CC1)N(CCc1ccccc1)Cc1ccccc1	none
O=C(NNC(=O)c1ccccc1O)c1cccc(Br)c1	none (no result: Mcl-1 Bim block, TLR4-MyD88 BLA, Mcl1 Bid PPI, Mcl1 Noxa PPI)
C=CCN1C(=O)/C(=C2/C(=O)N(CC(=O)O)c3ccccc32)S/C1=N/c1nccs1	Mcl1 Noxa PPI 89 (no result: TLR9-MyD88 inh, NOD2 RIPK2 PPI)
O=C(Nc1ccc(O)cc1)C1CC=CCC1 (stereo not drawn)	Mcl1 Noxa PPI 56
O=C(O/N=C/c1ccc(Br)cc1)c1ccc(F)cc1	none (no result: Mcl-1 Bim block, TLR4-MyD88 BLA, Mcl1 Bid PPI, Mcl1 Noxa PPI)
NC(=O)COc1c(-c2ccccc2)oc2ccccc2c1=O	Mcl1 Bid PPI 97
Cc1ccc(S(=O)(=O)N2CCOCC2)cc1C(=O)N1C(=O)c2cccc(N)c2C1=O	Mcl1 Bid PPI 97
CC(C)C(NC(=O)c1ccc(Cl)cc1Cl)C(=O)NCCc1ccccn1 (stereo not drawn)	none (no result: Mcl-1 Bim block, TLR4-MyD88 BLA, Mcl1 Bid PPI, Mcl1 Noxa PPI)
COc1ccc(CN2CCN(c3ccccn3)CC2)c(OC)c1	Mcl1 Bid PPI 56
COc1ccc(C(=O)NCCCn2nc(C)cc2C)cc1S(=O)(=O)N1CCOCC1	none (no result: Mcl-1 Bim block, TLR4-MyD88 BLA, Mcl1 Bid PPI, Mcl1 Noxa PPI)
O=C1CCCN1CCC1CCN(C2CC(=O)N(c3ccc(Cl)cc3)C2=O)CC1 (stereo not drawn)	NOD2 RIPK2 PPI 22
Cc1ccc(C2NC(=O)NC(O)(C(F)(F)F)C2C(=O)c2cccs2)o1 (stereo not drawn)	none
CC(O)CNc1nc(N)[nH]c(=O)c1N=Nc1ccccc1 (stereo not drawn)	none (no result: Mcl-1 Bim block, TLR4-MyD88 BLA, Mcl1 Bid PPI, Mcl1 Noxa PPI)
O=C(CN(C(=O)c1csnn1)c1ccc2c(c1)OCCO2)NCc1ccccc1	none (no result: Mcl-1 Bim block, TLR4-MyD88 BLA, Mcl1 Bid PPI, Mcl1 Noxa PPI)
CCSc1nc2ccccc2n1C(=O)/C=C\c1ccc(OC)c(OC)c1	Mcl1 Noxa PPI 62
CCn1c(=O)c2[nH]c(SC)nc2n(CC)c1=O	none (no result: Mcl-1 Bim block, TLR4-MyD88 BLA, Mcl1 Bid PPI, Mcl1 Noxa PPI)
CCS(=O)(=O)N1CCC(C(=O)NC2CCCCC2)CC1	none
CCN(CC)CCCN(C(=O)c1cccc(C)c1)c1nc(-c2ccc(OC)cc2)cs1	none (no result: Mcl-1 Bim block, TLR4-MyD88 BLA, Mcl1 Bid PPI, Mcl1 Noxa PPI)
C=CCN(CC=C)S(=O)(=O)c1ccc(NC(=S)NC(=O)C2CC2)cc1	none (no result: Mcl-1 Bim block, TLR4-MyD88 BLA, Mcl1 Bid PPI, Mcl1 Noxa PPI)
c1ccc(CN=C2NN=C(c3cc4ccccc4o3)CS2)cc1	Mcl1 Noxa PPI 93
COc1ccccc1-c1nnc(NC(C)=O)s1	none
O=C1c2cccc3c(N4CCCCC4)ccc(c23)C(=O)N1CCO	none
Cc1cc(C(=O)N/N=C/c2ccc(O)c(O)c2O)c(C)n1-c1ccccc1	Mcl1 Noxa PPI 73
O=S(=O)(NCc1ccccc1)c1ccc(Cl)cc1	none
O=C(N/N=C/c1cc(Br)ccc1O)C(=O)Nc1ccccc1OC(F)(F)C(F)F	none
NC1=NC2(CCCCC2)n2c(nc3ccccc32)N1	none
COc1cc(/C=N/Nc2ccc(F)cc2F)cc(OC)c1O	Mcl1 Noxa PPI 62
COc1ccc2ccccc2c1C1CC(=O)N2CN(C3CCCCC3)CSC2=C1C#N (stereo not drawn)	Mcl1 Noxa PPI 63
COc1cccc(N2CCN(C(=O)NC3CCCCC3)CC2)c1	Mcl1 Bid PPI 94
CN(CCOC(=O)C1c2ccccc2Oc2ccccc21)C(C)(C)C	Mcl1 Bid PPI 97
OCCN1CCN(c2ncnc3sc4c(c23)CCCC4)CC1	none (no result: Mcl-1 Bim block, TLR4-MyD88 BLA, Mcl1 Bid PPI, Mcl1 Noxa PPI)
CNC(=O)c1sc(-c2ccccn2)nc1C	Mcl-1 Bim block 59
O=C(O)COc1ccc(/C=N/NC(=O)c2ccc(-c3csc(Nc4ccc(Cl)cc4)n3)cc2)cc1	Mcl1 Bid PPI 95, Mcl1 Noxa PPI 88 (no result: Mcl-1 Bim block, TLR4-MyD88 BLA)
Cc1ccc(C2OC(=O)C=C2c2ccccc2)cc1 (stereo not drawn)	none (no result: Mcl-1 Bim block, TLR4-MyD88 BLA, Mcl1 Bid PPI, Mcl1 Noxa PPI)
CN(CC(=O)Nc1sccc1C(N)=O)S(=O)(=O)c1ccc(Cl)cc1	none (no result: Mcl-1 Bim block, TLR4-MyD88 BLA, Mcl1 Bid PPI, Mcl1 Noxa PPI)
COc1ccc(-c2csc(NC(=O)C3CC(=O)N(Cc4ccco4)C3)n2)cc1 (stereo not drawn)	none
COc1cc(C2C=C(c3cccs3)Nc3ncnn32)cc(OC)c1OC (stereo not drawn)	TLR9-MyD88 inh 65, NOD2 RIPK2 PPI 80
Oc1ccc(N2CCN(c3ncnc4sc5c(c34)CCC5)CC2)cc1	Mcl1 Noxa PPI 74
CNC(=O)NC1CCCc2ccccc21 (stereo not drawn)	Mcl1 Noxa PPI 92
O=C(O)c1ccc(N2C(=O)/C(=C/c3ccc(-c4ccc([N+](=O)[O-])cc4)o3)C=C2c2ccccc2)cc1	Mcl1 Bid PPI 99, Mcl1 Noxa PPI 108
CN(C)C(=O)N1CCC(C(=O)NC2CCCCCCC2)CC1	Mcl-1 Bim block 67
CCOc1cc(/C=N/NC(=O)c2ccc(-c3csc(Nc4ccc(C)cc4)n3)cc2)ccc1OCC(=O)O	Mcl1 Noxa PPI 86 (no result: TLR9-MyD88 inh)
Cc1cccc(OCCC(=O)Nc2ccc(Cl)cc2F)c1	none (no result: Mcl-1 Bim block, TLR4-MyD88 BLA, Mcl1 Bid PPI, Mcl1 Noxa PPI)
Cc1cc(C(=O)OCC(=O)NC2CCCCC2C)c2ccccc2n1 (stereo not drawn)	none (no result: Mcl-1 Bim block, TLR4-MyD88 BLA, Mcl1 Bid PPI, Mcl1 Noxa PPI)
C=CCN1C(=O)c2ccc(C(=O)N(CC)CC(=O)Nc3c(F)cccc3F)cc2C1=O	none (no result: Mcl-1 Bim block, TLR4-MyD88 BLA, Mcl1 Bid PPI, Mcl1 Noxa PPI)
CC1CCC(C(C)C)C2=C1C(C#N)(C#N)C(C#N)(C#N)C(c1ccccc1)N2 (stereo not drawn)	Mcl1 Noxa PPI 56
